Records with an inconclusive call do not appear. Active and inactive are the calls of the source. Calls come from the whole dose curve; as a rule, active = well fitted curve in the direction sought with a large enough effect; inconclusive = small, poorly fitted or top-dose-only effect, or another doubt; inactive = no such curve, though single readings can be large; an effect the other way counts as inactive or inconclusive.

A short description of assay [1]: Quantitative High-Throughput drug screen in 47 multiple myeloma cell lines against the NCATS MIPE library collection: FR4_PLB cell viability assay (AID 1918924; note: nearly all actives have a fitted effect of over 35% in size; note: potency is the fitted concentration of half-maximal effect). An outline of the steps: (§1)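 Luminescent ATP measurement with CellTiter-Glo gives viability, scaled between DMSO-only wells (100%) and media-only wells (0%). Cells, 500 per well, faced library compounds for 48 hours at 37C.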

Assay [2] can be described thus: Quantitative High-Throughput drug screen in 47 multiple myeloma cell lines against the NCATS MIPE library collection: Delta47_JCRB cell viability assay (AID 1918925; note: nearly all actives have a fitted effect of over 45% in size; note: potency is the fitted concentration of half-maximal effect). The essentials: (§2)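 Myeloma cell lines, 500 cells per well, exposed to MIPE 4.0 library compounds for 48 h at 37C, 5% CO2. Viability from ATP by CellTiter-Glo luminescence; normalised to DMSO (100%) and media-only (0%) wells.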

The nature of assay [3]: Quantitative High-Throughput drug screen in 47 multiple myeloma cell lines against the NCATS MIPE library collection: EJM_DSMZ cell viability assay (AID 1918926; note: nearly all actives have a fitted effect of over 30% in size; note: potency is the fitted concentration of half-maximal effect). An outline of the steps: as §2
Assay [4] can be described thus: Quantitative High-Throughput drug screen in 47 multiple myeloma cell lines against the NCATS MIPE library collection: AMO1_DSMZ cell viability assay (AID 1918927; note: nearly all actives have a fitted effect of over 30% in size; note: potency is the fitted concentration of half-maximal effect). An outline of the steps:
as §2

The nature of assay [5]: Quantitative High-Throughput drug screen in 47 multiple myeloma cell lines against the NCATS MIPE library collection: ARP1_JJKsccF8 cell viability assay (AID 1918928; note: nearly all actives have a fitted effect of over 40% in size; note: potency is the fitted concentration of half-maximal effect). An outline of the steps: (§3)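 Luminescence from CellTiter-Glo, taken after 5 min at room temperature, reports cellular ATP as viability. Cells (500 per well) had been treated 48 h at 37 °C with MIPE 4.0 compounds, scaled between DMSO and medium-only controls.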

Assay [6] in a line: Quantitative High-Throughput drug screen in 47 multiple myeloma cell lines against the NCATS MIPE library collection: ARD_JJKsccE7 cell viability assay (AID 1918929; note: potency is the fitted concentration of half-maximal effect). An outline of the steps: as §2
Assay [7] in a line: Quantitative High-Throughput drug screen in 47 multiple myeloma cell lines against the NCATS MIPE library collection: Karpas620_DSMZ cell viability assay (AID 1918959). Note: nearly all actives have a fitted effect of over 30% in size. Note: potency is the fitted concentration of half-maximal effect. The essentials: as §1
Assay [8] can be described thus: Quantitative High-Throughput drug screen in 47 multiple myeloma cell lines against the NCATS MIPE library collection: KMM1_JCRB cell viability assay (AID 1918960). Note: nearly all actives have a fitted effect of over 30% in size. Note: potency is the fitted concentration of half-maximal effect. The essentials:
as §3

Assay [9] can be described thus: Quantitative High-Throughput drug screen in 47 multiple myeloma cell lines against the NCATS MIPE library collection: Karpas417_ECACC cell viability assay (AID 1918961). Note: potency is the fitted concentration of half-maximal effect. To be noted: Karpas417 myeloma viability, CellTiter-Glo ATP luminescence, 48 h; viability (% of DMSO): at 45.8 µM (top of the series). An outline of the steps: (§4)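 Steps: seed 500 cells per well; pin-transfer MIPE 4.0 library; incubate 48 h at 37C, 5% CO2, humidified; add CellTiter-Glo, 5 min room temperature; read luminescence.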
For orientation: In ATP-based viability assays light output follows the ATP content of the culture.

Assay [10] in a line: Quantitative High-Throughput drug screen in 47 multiple myeloma cell lines against the NCATS MIPE library collection: KHM11_PLB cell viability assay (AID 1918962). Note: nearly all actives have a fitted effect of over 35% in size. Note: potency is the fitted concentration of half-maximal effect. The essentials: as §1
The nature of assay [11]: Quantitative High-Throughput drug screen in 47 multiple myeloma cell lines against the NCATS MIPE library collection: JIM3_ECACC cell viability assay (AID 1918963; note: nearly all actives have a fitted effect of over 35% in size; note: potency is the fitted concentration of half-maximal effect). An outline of the steps: as §1
Assay [12] is described as follows: Quantitative High-Throughput drug screen in 47 multiple myeloma cell lines against the NCATS MIPE library collection: JIM1_ECACC cell viability assay (AID 1918964; note: potency is the fitted concentration of half-maximal effect). The essentials:
as §2

Assay [13] can be described thus: Quantitative High-Throughput drug screen in 47 multiple myeloma cell lines against the NCATS MIPE library collection: INA6_PLB cell viability assay (AID 1918965; note: nearly all actives have a fitted effect of over 55% in size; note: potency is the fitted concentration of half-maximal effect). The essentials:
as §4

The nature of assay [14]: Quantitative High-Throughput drug screen in 47 multiple myeloma cell lines against the NCATS MIPE library collection: H1112_PLB cell viability assay (AID 1918967; note: nearly all actives have a fitted effect of over 30% in size; note: potency is the fitted concentration of half-maximal effect). The essentials: as §2
A short description of assay [15]: Quantitative High-Throughput drug screen in 47 multiple myeloma cell lines against the NCATS MIPE library collection: KMS27_JCRB cell viability assay (AID 1918970). Note: nearly all actives have a fitted effect of over 30% in size. Note: potency is the fitted concentration of half-maximal effect. An outline of the steps: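 Each line is seeded at 500 cells per well and treated with library compounds for 48 hours under 37 °C, 5% CO2. CellTiter-Glo is then added for 5 min at room temperature before median relative luminescence is recorded.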

Assay [16] is described as follows: Quantitative High-Throughput drug screen in 47 multiple myeloma cell lines against the NCATS MIPE library collection: KMS12BM_JCRB cell viability assay (AID 1918971). Note: potency is the fitted concentration of half-maximal effect; nearly all actives have a fitted effect of over 35% in size. An outline of the steps:
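CellTiter-Glo luminescence (ATP) after 48 h compound exposure, 37C/5% CO2; 500 cells/well; MIPE 4.0 approved/investigational drugs pinned in; DMSO = 100%, media only = 0% viability.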

Assay [17] in a line: Primary redox qHTS assay for identification of artifact compounds. (AID 1845223). An outline of the steps: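 Amplex Red (25 uM) and HRP (250 mU/mL) in HBSS, with compounds for 15 min, then 250 uM DTT for 30 min, room temperature, dark. Fluorescence 525/598 nm read; normalized to DMSO and 10 uM DA3003; Hill fit.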
Background: qHTS replaces the single test concentration by a dilution series.

In assay [18] the test system is Nanoluciferase (engineered Oplophorus gracilirostris luciferase). As to the kind of experiment: Primary Nanoluciferase (NLuc) qHTS assay for identification of artifact compounds. (AID 1845222).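 Note: NLuc secreted into diluted conditioned medium of S16 cells.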 The essentials: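 NLuc from S16 cell medium (1:55) plus test compounds, 15 min, room temperature. Luminescence after Nano-Glo (1:100) addition, 5 min.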
Assay [19] can be described thus: Quantitative High-Throughput drug screen in 47 multiple myeloma cell lines against the NCATS MIPE library collection: Karpas25_ECACC cell viability assay (AID 1918968; note: nearly all actives have a fitted effect of over 35% in size; note: potency is the fitted concentration of half-maximal effect). An outline of the steps:
as §2

The nature of assay [20]: Quantitative High-Throughput drug screen in 47 multiple myeloma cell lines against the NCATS MIPE library collection: JJN3_DSMZ cell viability assay (AID 1918966; note: potency is the fitted concentration of half-maximal effect; nearly all actives have a fitted effect of over 50% in size). An outline of the steps:
as §2

Turning to `CC[C@@]1(O)C(=O)OCc2c1cc1n(c2=O)Cc2cc3ccccc3nc2-1`, the Potency in [1] is 296 nM (active); in assay [2], 74.3 nM (active); in assay [3], 209 nM (active); in assay [4], 23.5 nM (active); in [5], 118 nM (active); in assay [6], 372 nM (active). In addition, the Potency was 418 nM (active) in [7]; 105 nM (active) in assay [8]; 296 nM (active) in assay [9]; 235 nM (active) in assay [10]; 264 nM (active) in assay [11]; 132 nM (active) in assay [12]. Besides, the Potency was 20.9 nM (active) in assay [13], 59 nM (active) in assay [14], 16.6 nM (active) in assay [15] and 166 nM (active) in [16].
As for `CCNC(=O)C[C@@H]1N=C(c2ccc(Cl)cc2)c2cc(OC)ccc2-n2c(C)nnc21`, the result in assay [17] was inactive. Besides, the Potency in assay [2] is 418 nM (active); in [3], 1050 nM (active); in assay [4], 372 nM (active); in [5] it was 372 nM (active); in assay [6] it was 264 nM (active); in assay [7] it was 1050 nM (active). The Potency in assay [8] was 235 nM (active); in [9] it was 13.2 nM (active); in [11], 6620 nM (active); in assay [12] it was 1660 nM (active); in assay [13] it was 132 nM (active); in [14] it was 743 nM (active). In assay [15], the Potency was 469 nM (active).
Take `CC1(N2CCC(n3c([C@@H]4CCCNC4)nc4ccccc43)CC2)CCCCCCC1`: the call in [18] and in [17] was inactive. The Potency in [1] is 23500 nM (active); in assay [2], 13200 nM (active); in assay [4] it was 26400 nM (active); in assay [7], 9350 nM (active); in [8], 16600 nM (active); in assay [10], 6620 nM (active). Further, the Potency in [13] and in [15] was 14800 nM (active) in each case. Moreover, the Potency entry in assay [3] is “inactive”.
`O=C1C=CC[C@@H]2[C@H]3CCCN4CCC[C@@H](CN12)[C@@H]34`: the result in assay [18] and in [17] was inactive. The Potency in assay [1] is 11800 nM (active). The Potency result in [3], in [4], in [5], in assay [7], in assay [8] and in assay [9] was “inactive” throughout. Besides, in assay [11], the Potency entry is “inactive”.
For the compound `CCOC(=O)Nc1ccc(NCc2ccc(F)cc2)cc1N`, the result in assay [18] and in assay [17] was inactive. The Potency result in [1], in assay [3], in [4], in assay [5], in assay [9] and in assay [11] was “inactive” in each case. Moreover, the Potency in assay [2] was 7430 nM (active); in [8], 6620 nM (active); in assay [14], 10500 nM (active).
On to `NC1=NC(=O)N2CC12` (stereo unspecified), for which the Potency result in [1], in [3] and in [5] was “inactive” each time. The Potency in assay [2] is 10500 nM (active); in assay [4], 13200 nM (active); in [6] it was 18700 nM (active); in assay [7], 9350 nM (active); in assay [8] it was 11800 nM (active); in assay [9] it was 1660 nM (active). The Potency was 13200 nM (active) in assay [12], 18700 nM (active) in assay [13] and 7430 nM (active) in assay [15].
As for `CC(N[C@H]1C[C@H]1c1ccccc1)c1ccc2c(c1)OCCO2` (stereo partly specified), the compound was classed as inactive in assay [18] and in [17]. The Potency result in assay [1], in assay [2], in [3], in assay [4], in assay [7] and in assay [8] was “inactive” each time. The Potency result in assay [10], in assay [11], in assay [12], in assay [13], in assay [14] and in assay [19] was “inactive” throughout. Also, the Potency entry in assay [15] was “inactive”. In addition, the Potency in [5] is 8330 nM (active).
As to `CC(C)N(CCNC(=O)CN1CCCC1=O)C(C)C`, the compound was classed as inactive in [18] and in assay [17]. Further, the Potency entry in [1], in assay [2], in [3], in assay [4], in assay [5] and in assay [6] was “inactive” throughout. Besides, the Potency result in assay [7], in assay [8], in assay [9], in assay [10], in assay [11] and in assay [13] was “inactive” each time. Besides, in [14], the Potency result was “inactive”.
As for `CC1=C(O)C(=O)C=C2C1=CC=C1[C@@]2(C)CC[C@@]2(C)[C@@H]3C[C@](C)(C(=O)O)CC[C@]3(C)CC[C@]12C`, the Potency in assay [1] was 743 nM (active); in [2], 833 nM (active); in assay [3] it was 743 nM (active); in [4], 526 nM (active); in assay [5], 743 nM (active); in assay [6], 1050 nM (active). The Potency was 1050 nM (active) in assay [7]; 833 nM (active) in assay [8]; 743 nM (active) in assay [9]; 743 nM (active) in [10]; 662 nM (active) in assay [11]; 743 nM (active) in assay [12]. In addition, the Potency was 743 nM (active) in assay [13]; 1320 nM (active) in assay [14]; 833 nM (active) in assay [19]; 1870 nM (active) in assay [15]; 526 nM (active) in assay [16].
Take `O=C(NCC1CCOCC1)c1cnc(Nc2ccc(Cl)cc2Cl)nc1C(F)(F)F`: the outcome in assay [18] and in assay [17] was inactive. Also, the Potency was 14800 nM (active) in [1]; 7430 nM (active) in assay [2]; 18700 nM (active) in [4]; 5260 nM (active) in assay [7]; 18700 nM (active) in assay [13]; 5900 nM (active) in [14]. The Potency entry in assay [3] and in assay [8] was “inactive” throughout.
In the case of `O=C(O)CNC(=O)c1c(O)c2ccccc2n(Cc2ccccc2)c1=O`, the call in assay [18] and in assay [17] was inactive. The Potency result in [1], in assay [2], in assay [3], in assay [4], in [5] and in [6] was “inactive” throughout. Moreover, the Potency result in assay [7], in assay [8], in [11], in [12], in assay [14] and in assay [15] was “inactive” in each case.
In the case of `O=C(Oc1ccc([N+](=O)[O-])cc1)N1CCN(Cc2cccc(Oc3ccccc3)c2)CC1`, the compound was called inactive in assay [18] and in [17]. The Potency result in [1], in [3], in [4], in [5], in assay [11] and in assay [15] was “inactive” each time.
Regarding `Cc1c(C(=O)Nc2cccc(C(F)(F)F)c2)cc(-c2ccccc2)n1CCCN1CCOCC1`, the call in [18] and in assay [17] was inactive. The Potency is 23500 nM (active) in assay [1]; 16600 nM (active) in [2]; 18700 nM (active) in [3]; 8330 nM (active) in [4]; 20900 nM (active) in assay [5]; 5900 nM (active) in assay [6]. Further, the Potency was 16600 nM (active) in assay [7]; 14800 nM (active) in assay [8]; 7430 nM (active) in assay [9]; 20900 nM (active) in assay [11]; 6620 nM (active) in assay [12]; 16600 nM (active) in assay [13]. For the same compound, the values for the Potency in assay [20], in assay [14] and in assay [15] were 16600 nM (active), 3720 nM (active) and 18700 nM (active), respectively.

The values are drawn from PubChem BioAssay (NCATS).
